NOMO-1 viab: NOMO-1 AML cell viability reduction, primary screen, STK33 inhibitor project, CellTiter-Glo luminescence. NOMO-1 AML viability, 72 h. inhibition, % (no concentration beside the values). 37,000 tested, 7.5% active. AID 2330, 2010; in the data active = inhibition above about 80%; inconclusive = no clear call, values can overlap the other calls
MITF inhib: inhibitors of MITF, primary screen, MITF inhibitor project, cell-based, luminescence; TRPM1 promoter luciferase, 24 h; inhibition, % (concentration not given with the values); 37,000 tested, 0.28% active; in the data active = inhibition above about 85%; inconclusive = no clear call, values can overlap the other calls; inactive = below about 68%;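 also: human melanocyte line stably carrying TRPM1 promoter luciferase reporter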
PD-1 reverse act: activators reversing PD-1 mediated T-cell inhibition, primary screen, luminescence, primary human CD4 T cells, PD-L1 beads; CellTiter-Glo 96 h; activation, % (no concentration beside the values); 29,000 tested, under 10 active; AID 2316, 2010; call rule not given here
Shh pathway inh: Hedgehog pathway signaling inhibitors, primary screen, luminescence, Shh-LIGHT2 cells, Gli-luciferase; 22,000 tested, 2.1% active; Shh-LIGHT2 Gli-luciferase reporter, 30 h; inhibition, % (concentration not given with the values);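 active = mean inhibition across valid replicates above about 65%, limit read from the data; inconclusive = mean under the limit, yet half or more replicates past it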;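 also: pathway switched on by Shh-conditioned medium diluted 1 in 25 in low serum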
Large screens that a line does not name were inactive; ! = not confirmed by another sample. In the library only some 8.1% were active in any assay of this set; here they are far more common.

CC(C)(C)c1ccccc1OCC(=O)Nc1cccc2ccccc12	NOMO-1 viab 92
C[C@@H]1CN([C@@H](C)CO)C(=O)c2cccc(NC(=O)Nc3ccc(C(F)(F)F)cc3)c2O[C@H]1CN(C)Cc1ccc(C(F)(F)F)cc1	NOMO-1 viab 116
CC(C)NC(=O)Nc1cccc2c1O[C@@H](CN(C)S(=O)(=O)c1ccc(F)cc1)[C@@H](C)CN([C@@H](C)CO)C2=O	Shh pathway inh 80
C[C@H](CO)N1C[C@H](C)[C@H](CN(C)Cc2ccncc2)Oc2ccc(NC(=O)Nc3ccc(C(F)(F)F)cc3)cc2CC1=O	NOMO-1 viab 126
C[C@H]1CN([C@@H](C)CO)C(=O)c2cccc(NC(=O)Nc3ccc(F)cc3)c2O[C@@H]1CN(C)Cc1ccc(C(=O)O)cc1	none (no result: PD-1 reverse act)
COc1ccc(/C=C2\C(=O)c3ccccc3OC2c2ccccc2)cc1 (centres undefined)	NOMO-1 viab 120
O=C(O)c1cc(=O)c2c(O)cccc2o1	none
O=C(CN1C(=O)COc2ccc(Cl)cc21)N1CCCC1	none
Cc1cc(C)c(Cn2c(CCCO)nc3ccccc32)c(C)c1	none (no result: Shh pathway inh)
O=[N+]([O-])c1cccc(NC(=S)NCc2cn(-c3ccccc3)nc2-c2ccccc2)c1	NOMO-1 viab 97 (no result: Shh pathway inh)
OCCN1CCN(CCCN2c3ccccc3Sc3ccc(C(F)(F)F)cc32)CC1	NOMO-1 viab 118.5!, Shh pathway inh inconclusive (no result: PD-1 reverse act)
C=C1CC[C@H]2[C@@](C)(CCC(O)[C@@]2(C)CO)[C@@H]1CCC1=CCOC1=O (some centres undefined)	none
CC(C)NC(=O)N(C)C[C@@H]1Oc2c(NC(=O)Nc3ccc(C(F)(F)F)cc3)cccc2C(=O)N([C@H](C)CO)C[C@@H]1C	NOMO-1 viab 117
Cc1c(O)ccc(-c2[nH]ncc2-c2nncn2-c2ccccc2)c1O	none (no result: Shh pathway inh)
C[C@H](CO)N1C[C@H](C)[C@H](CN(C)Cc2ccc(Cl)c(Cl)c2)Oc2ccc(NS(=O)(=O)c3ccc(F)cc3)cc2C1=O	none
O=C1c2ccccc2-[n+]2ccc3c([nH]c4ccccc43)c21	NOMO-1 viab 99, MITF inhib 108, Shh pathway inh inconclusive
C[C@@H]1CCCCO[C@@H](CN(C)Cc2ccc(C(=O)O)cc2)[C@@H](C)CN([C@H](C)CO)C(=O)c2cc(NC(=O)Nc3ccc(C(F)(F)F)cc3)ccc2O1	none (no result: Shh pathway inh)
O=C(CS(=O)c1ccc(C(F)(F)F)cc1[N+](=O)[O-])Oc1ccc(C2CCCCC2)cc1 (centres undefined)	NOMO-1 viab 120.7 (no result: Shh pathway inh)
O=c1c(-c2nn[nH]n2)coc2ccccc12	none
C[C@H]1CN([C@@H](C)CO)C(=O)c2cc(NC(=O)Nc3ccc(C(F)(F)F)cc3)ccc2O[C@H]1CN(C)Cc1ccc(Oc2ccccc2)cc1	NOMO-1 viab 83
C[C@@H]1CN([C@@H](C)CO)C(=O)c2cc(NC(=O)Nc3ccc4c(c3)OCO4)ccc2O[C@@H]1CN(C)Cc1ccc(C(F)(F)F)cc1	NOMO-1 viab 90 (no result: Shh pathway inh)
C[C@H]1CN([C@@H](C)CO)C(=O)c2cccc(NC(=O)NC3CCCCC3)c2O[C@H]1CN(C)Cc1ccc(C(=O)Nc2ccccc2N)cc1	NOMO-1 viab 129 (no result: Shh pathway inh)
O=C(CSc1nnc(C2COc3ccccc3O2)n1-c1ccccc1)c1ccc([N+](=O)[O-])cc1 (centres undefined)	none (no result: Shh pathway inh)
C[C@H]1CN([C@@H](C)CO)C(=O)Cc2cc(NS(=O)(=O)c3ccc(Cl)cc3)ccc2O[C@H]1CN(C)Cc1ccc(Oc2ccccc2)cc1	none (no result: PD-1 reverse act)
COc1ccccc1-c1nnc(SCC(=O)c2ccc([N+](=O)[O-])cc2)o1	none (no result: Shh pathway inh)
C[C@@H]1CN([C@@H](C)CO)C(=O)Cc2cc(NC(=O)Nc3ccc(C(F)(F)F)cc3)ccc2O[C@@H]1CN(C)S(C)(=O)=O	NOMO-1 viab 114 (no result: Shh pathway inh)
C[C@@H]1CCCCO[C@@H](CN(C)S(=O)(=O)c2ccc(Cl)cc2)[C@@H](C)CN([C@H](C)CO)C(=O)c2cc(NS(=O)(=O)c3ccc(F)cc3)ccc2O1	NOMO-1 viab 102.9 (no result: PD-1 reverse act)
C[C@@H]1CCCCO[C@@H](CN(C)S(=O)(=O)c2ccc(Cl)cc2)[C@@H](C)CN([C@H](C)CO)C(=O)c2cc(NC(=O)c3ccccc3)ccc2O1	NOMO-1 viab 87.6
CCOC(=O)c1nnn2c3ccccc3c(=O)n(Cc3ccc(Cl)cc3)c12	none (no result: Shh pathway inh)
O=C1C(=O)N(Cc2ccc(Cl)c(Cl)c2)c2ccccc21	NOMO-1 viab 97
Cc1noc(C)c1S(=O)(=O)Nc1ccc2c(c1)C(=O)N([C@@H](C)CO)C[C@@H](C)[C@H](CN(C)Cc1ccc(C(=O)Nc3ccccc3N)cc1)O2	none (no result: Shh pathway inh)
O=C(/C=C/c1ccccc1)Oc1ccccc1	none (no result: Shh pathway inh)
C[C@H]1CN([C@@H](C)CO)C(=O)Cc2cc(NC(=O)CCC(F)(F)F)ccc2O[C@H]1CN(C)S(=O)(=O)c1ccc(F)cc1	NOMO-1 viab 126
C[C@H](CO)N1C[C@H](C)[C@@H](CN(C)Cc2ccc(C(F)(F)F)cc2)Oc2c(NC(=O)Nc3ccc(C(F)(F)F)cc3)cccc2C1=O	NOMO-1 viab 105
CC(Oc1ccc(Br)cc1)C(=O)Nc1ccccc1[N+](=O)[O-] (centres undefined)	none (no result: Shh pathway inh)
CCC(=O)c1ccc2c(c1)N(CC(C)N(C)C)c1ccccc1S2 (centres undefined)	NOMO-1 viab 84 (no result: PD-1 reverse act)
CC(C)/C(N)=N/C(=S)Nc1ccccc1	none (no result: Shh pathway inh)
N#C[C@@H]1O[C@H](COC(=O)c2ccccc2)[C@@H](OC(=O)c2ccccc2)[C@H]1OC(=O)c1ccccc1	none (no result: Shh pathway inh)
CC(C)(C)OC(=O)N[C@@H](Cc1ccccc1)c1n[nH]c(=S)o1	none
O=C1C(c2c(O)[nH]c3ccccc23)=Nc2ccccc21	none
O=C1NC(=O)C(=Cc2ccc(-c3ccccc3)o2)C(=O)N1	NOMO-1 viab 126
COc1cc(O)c(C(=O)CCc2ccccc2)c(O)c1Cc1ccccc1O	NOMO-1 viab inconclusive, MITF inhib 108
COc1cc2c(cc1O)CCC1C2CC[C@@]2(C)C1CC[C@@H]2O (some centres undefined)	NOMO-1 viab 97, Shh pathway inh 91
C[C@H](CO)N1C[C@H](C)[C@H](CN(C)Cc2ccc(C(=O)Nc3ccccc3N)cc2)Oc2ccc(NS(C)(=O)=O)cc2CC1=O	NOMO-1 viab 129 (no result: Shh pathway inh)
CSC(=NC#N)/N=c1/nc(SC)n(C)n1C	none
COc1ccc(NC(=O)Nc2ccc3c(c2)C(=O)N([C@H](C)CO)C[C@H](C)[C@H](CN(C)Cc2ccncc2)OCCCC[C@@H](C)O3)cc1	none
COc1ccccc1NC(=O)CSc1nc(C)cc(-c2ccccc2)n1	none (no result: PD-1 reverse act, Shh pathway inh)
COC(=O)c1ccc(Cl)c(NC(=O)CSc2nc(-c3ccccc3)cc(C(F)(F)F)n2)c1	NOMO-1 viab 113 (no result: Shh pathway inh)

Bioassay records as filed in PubChem BioAssay.
